Assay outcomes as filed in PubChem BioAssay.
Rows were chosen to be rich in hits. Some 1.4% of all compounds tested hit in one or more screens of this group.
EPAC2 antag – EPAC2 (human) antagonism; Q8WZA2; 360,000 tested, 0.18% active; EPAC2 GEF exchange of Rap1B-BODIPY-GDP, fluorescence; AID 720708; Potency, µM (doses to about 114 µM), for the others: at the top dose activity, negative = inhibition, most hits filed as inhibitors; further: on the % scale 0 is the no-effect control and ±100 the full control effect; nearly all actives have a fitted effect of over 45% in size
EPAC1 antag – antagonists of human EPAC1; EPAC1 GEF assay, Rap1b-BODIPY-GDP exchange fluorescence; Potency, µM (titrated, usually from 115 µM), inactives show at the highest dose activity change, negative = inhibition, hits mostly inhibitors; 360,000 tested, 0.14% active;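 further: plate controls were vehicle for no effect and positive control for full effect; nearly all actives have a fitted effect of over 50% in size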
BRCA1 expr up – BRCA1 expression activation; Potency, µM (highest dose often 46.1 µM), for inactives: at the top dose activation, actives largely listed as activators; 380,000 tested, 1.1% active; MCF7-BRCA1-FFLuc reporter, luminescence, 48 h; response scale: scaled: vehicle 0%, 10 µM genistein 100%; further: nearly all actives have a fitted effect of over 80% in size
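MCF7-BRCA1-FFLuc cells, 2000/well in phenol-red-free MEM, attached 2 h then treated 48 h at 37 C. Luciferase luminescence read 15 min after reagent; normalized to genistein maximum activation (10microM) and DMSO, concentration-response fitted.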
EPAC2 ag – EPAC2 (human) agonism; 360,000 tested, 0.079% active; AID 720711; EPAC2 activation, biochemical qHTS; response scale: 100% = 6.5 mM cAMP response; Potency, µM (series often up to 154 µM), inactives show at the top dose activation, most hits filed as activators; Q8WZA2; further: nearly all actives have a fitted effect of over 50% in size
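Exchange assay: 100 nM EPAC2 with 250 nM Rap1B-BODIPY-GDP and 50 uM GDP. Fluorescence (ex 480/em 540 nm) read every 5 min for 30 min at room temperature. Data normalized to 6.5 mM cAMP as agonist control.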
USP1 inh – inhibitors of human USP1/UAF1 deubiquitinase | O94782 | recombinant USP1/UAF1, Ub-Rhodamine cleavage fluorescence | Potency, µM (top dose mostly 57.1 µM), for inactives: at the top dose activity change, negative = inhibition, hits mostly inhibitors | 390,000 tested, 0.23% active | AID 743255; further: on the % scale 0 is the no-effect control and ±100 the full control effect; nearly all actives have a fitted effect of over 60% in size
Target sequence (O94782 whole entry, looked up): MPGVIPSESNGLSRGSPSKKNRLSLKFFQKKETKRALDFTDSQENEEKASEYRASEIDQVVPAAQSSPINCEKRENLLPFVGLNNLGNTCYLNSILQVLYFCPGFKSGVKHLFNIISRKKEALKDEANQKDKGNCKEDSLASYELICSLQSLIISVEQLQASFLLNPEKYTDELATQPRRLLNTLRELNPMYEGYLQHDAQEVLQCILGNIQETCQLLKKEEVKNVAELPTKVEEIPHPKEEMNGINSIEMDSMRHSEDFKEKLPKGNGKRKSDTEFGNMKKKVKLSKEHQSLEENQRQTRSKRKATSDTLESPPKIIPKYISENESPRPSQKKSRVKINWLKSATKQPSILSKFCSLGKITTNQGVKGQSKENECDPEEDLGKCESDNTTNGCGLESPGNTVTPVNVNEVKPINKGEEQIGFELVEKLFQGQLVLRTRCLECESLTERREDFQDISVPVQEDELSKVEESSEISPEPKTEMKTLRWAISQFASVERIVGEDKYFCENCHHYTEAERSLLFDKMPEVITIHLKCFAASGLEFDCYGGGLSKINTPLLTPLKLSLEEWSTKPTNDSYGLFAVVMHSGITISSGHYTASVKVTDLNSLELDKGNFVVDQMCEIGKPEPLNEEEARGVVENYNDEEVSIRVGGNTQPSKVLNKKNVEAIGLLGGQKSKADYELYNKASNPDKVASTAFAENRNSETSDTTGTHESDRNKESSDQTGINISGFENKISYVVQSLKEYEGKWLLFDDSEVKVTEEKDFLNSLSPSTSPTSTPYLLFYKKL
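USP1/UAF1 complex at 1 nM was preincubated with compound for 15 min at room temperature, then Ub-Rho substrate (150nM final) was added. Fluorescence (480/540 nm) was read kinetically, 6 reads every 60 seconds.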
EPAC1 agonist – EPAC1 (human) agonism; EPAC1 agonist qHTS, biochemical assay; response scale: 100% = response to 6.5 mM cAMP; Potency, µM (titrated, usually from 154 µM), for the others: at the top dose activation, hits mostly activators; 360,000 tested, 0.073% active; AID 720707; further: nearly all actives have a fitted effect of over 60% in size
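EPAC1 100 nM, Rap1B–BODIPY-GDP 250 nM, unlabeled GDP 50 uM; compound titration; 5 min RT; kinetic read ex480/em540 at 5-min intervals ×30 min; data normalized to 6.5 mM cAMP agonist control.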
* hit, by the source's call; ? = inconclusive; · = not tested or not shown; + = active, no number. The call rests on the fitted dose curve; in most records, active means well fitted curve in the direction sought with a large enough effect; inconclusive means small, poorly fitted or top-dose-only effect, or another doubt; inactive means no such curve, though single readings can be large; an effect the other way counts as inactive or inconclusive. Potency means the concentration at half of the fitted maximal effect.

SMILES	EPAC2 antag	EPAC1 antag	BRCA1 expr up	EPAC2 ag	USP1 inh	EPAC1 agonist
CCn1nnc2sc3c(c2c1=O)CCC(C)C3 (stereo not given)	2.9%	0.5%	12.6µM*	-9.4%	-17.5%	4.6%
N/C(=N\OC(=O)COc1ccc(Br)cc1Cl)c1ccccn1	-18.6%	-26.9%	3.4%	-1.4%	2.1%	-3.6%
CCOc1ccccc1CNC(=O)CN1C(=O)CCCc2ccccc21	·	·	·	·	-15.4%	·
O=C(/C=C/c1ccc2c(c1)OCO2)c1ccc[nH]1	?	?	7.94µM*	2.4%	3.7%	0.7%
N#C/C(=C\c1ccc(N2CCOCC2)o1)c1nc2ccccc2[nH]1	5.6%	-16.8%	?	50.1µM*	25.1µM*	63.1µM*
Cn1c(CCNC(=O)c2ccco2)nc2cc(NC(=O)c3ccccc3)ccc21	1.6%	?	?	7.3%	-13.6%	-10.8%
C[C@H](CO)N1C[C@H](C)[C@@H](CN(C)Cc2ccc3c(c2)OCO3)Oc2c(NS(C)(=O)=O)cccc2C1=O	14.3%	13.8%	-8.6%	-9.4%	-29.5%	-19.6%
CCCN1C(=O)c2ccccc2NC1c1ccc(OC)cc1O (stereo not given)	-0.6%	6.2%	39.3%	5.6%	-22.2%	-6.3%
Cc1ccc(S(=O)(=O)N2CCN(c3nc(-n4cccn4)nc4ccccc34)CC2)cc1	·	·	27.5%	·	·	·
COc1ccccc1N1CCN(c2ccc3c(c2)S(=O)(=O)c2cccc(C(=O)NCC4CC4)c2C3=O)CC1	?	22.4µM*	0.6%	16.5%	-16.2%	-38.9%
CN(C)S(=O)(=O)c1ccc(C(=O)NCCOc2ccccc2)cc1	5.5%	7.9%	100.2%	1.2%	-8.1%	-4.8%
N#C/C(=C\c1ccc(-c2ccc(C(=O)O)cc2)o1)c1nc2ccccc2[nH]1	1.1%	34.8%	54.3%	?	28.2µM*	23.1%
CC(=O)Nc1ccc(OCc2ccc3c(c2)OCO3)cc1	-9.5%	-1.9%	2.51µM*	0.4%	-10.4%	-3.0%
COCCN(C(=O)Cc1cccs1)c1nnc(-c2cccnc2)s1	0.8%	-6.4%	-3.3%	10.0%	-1.7%	1.2%
COc1cc(Cl)ccc1OCc1cc(C(=O)N(C)Cc2nnc(C)o2)no1	1.2%	-4.8%	69.2%	7.0%	-12.2%	-13.2%
CCCCOc1ccc(C(=S)N2CCC(C(N)=O)CC2)cc1	2.1%	-6.8%	3.98µM*	1.3%	-30.8%	1.8%
CCOc1ccc(/C=N/NC(=O)c2cc(-c3ccco3)nc3ccccc23)cc1	15.4%	-11.8%	-36.0%	-0.9%	-7.0%	-8.8%
Cc1cc(C(=O)CN2C(=O)C(=O)N(CC(C)C)C2=O)c(C)n1C1CC1	-2.9%	0.9%	3.16µM*	-6.8%	-5.6%	9.7%
CN(C)c1ccc(C=NN2CCCCCC2)cc1	-3.1%	3.3%	7.94µM*	3.5%	?	-2.8%
Cc1cccnc1NC(=S)NC(=O)c1cccs1	-6.9%	?	59.0%	15.2%	-10.2%	0.0%
O=C(Cc1ccc(Br)cc1)N1CCc2ccccc2C1	-8.0%	-13.5%	10µM*	8.0%	-15.6%	2.4%
Cc1ccc(CSc2ncnc3c2cnn3-c2ccccc2)cc1	-7.4%	7.3%	57.9%	14.7%	0.0%	3.7%
Cc1ccc(-c2csc(NC(=O)C3CC(=O)N(c4ccc5c(c4)OCCO5)C3)n2)o1 (stereo not given)	·	·	0.0%	·	·	·
O=C(/C=C/c1ccc2c(c1)OCO2)N1CCCCC1	-1.1%	-2.1%	3.55µM*	7.5%	-10.1%	-0.4%
C(/C=C/c1ccccc1)=N/N1CCN(c2ccccc2)CC1	2.9%	15.3%	7.94µM*	4.6%	-13.9%	3.3%
SMILES	EPAC2 antag	EPAC1 antag	BRCA1 expr up	EPAC2 ag	USP1 inh	EPAC1 agonist
COc1ccc(N=Cc2c(O)n(-c3cccc(C)n3)c(=O)c3ccccc23)c(OC)c1	118.5%	10.3%	-14.5%	100µM*	-13.0%	9.3%
Cc1cccc(NC(=O)CCc2c(C)nc3nc(CNC(=O)c4cccc(F)c4)nn3c2C)c1	·	·	·	·	5.4%	·
COc1ccc(C2N=C(c3ccccc3)NO2)cc1OC (stereo not given)	-12.9%	-21.3%	70.2%	2.4%	-4.2%	-0.6%
N#Cc1cc2c(nc1SCC1COc3ccccc3O1)CCC2 (stereo not given)	-2.4%	0.0%	8.91µM*	11.5%	-12.9%	6.2%
C=CCNC(=O)COc1coc(CN2CCN(C(=O)c3ccco3)CC2)cc1=O	10.2%	4.1%	-14.4%	-2.6%	-19.3%	-4.9%
CC(SC1=NS(=O)(=O)c2ccccc21)C(=O)O (stereo not given)	·	·	5.8%	·	·	·
CC(C)(O)C#Cc1ccc(C(=O)NCCC(=O)O)s1	3.2%	7.4%	1.9%	6.2%	-21.6%	9.8%
Nn1cnnc1N/N=C/c1ccc(F)cc1	10.6%	-1.5%	-91.6%	-8.2%	?	-4.8%
CN1CCN(C(c2ccc(Br)cc2)c2cc(Cl)c3cccnc3c2O)CC1 (stereo not given)	1.7%	-23.6%	-102.4%	2.6%	?	-10.9%
CCCC(=O)Nc1nnc(SCc2cc(=O)n3ccccc3n2)s1	·	·	·	·	-1.9%	·
Cc1cc(C(=O)COC(=O)c2ccc(O)cc2)c(C)n1Cc1ccco1	-14.2%	-15.6%	2.82µM*	7.5%	-10.3%	2.3%
COc1cc(C#Cc2ccc3cc(CCO)oc(=O)c3c2)cc(OC)c1	-23.7%	-8.2%	7.08µM*	?	-17.4%	15.8%
C[C@@H]1CN([C@H](C)CO)C(=O)CCCn2cc(nn2)CO[C@H]1CN(C)C(=O)c1ccccc1	7.5%	?	0.0%	5.8%	·	11.7%
CC(C)(C)c1nnc(NC(=O)Nc2ccc(Cl)cc2)s1	-3.6%	4.3%	86.1%	10.0%	-3.3%	-1.9%
Cc1nc(/C(N)=N/OC(=O)c2ccccc2Cl)c(C(F)(F)F)o1	-5.2%	-26.1%	11.2µM*	-0.2%	-5.6%	8.3%
CS/C(N)=N/N=C/c1ccc([N+](=O)[O-])cc1	-4.6%	-2.0%	11.2µM*	-4.7%	-5.0%	1.1%
CCOC(=O)c1cnc(Nc2nc3ccccc3o2)nc1CSc1nnc(C)s1	-0.4%	-0.8%	5.01µM*	2.0%	-8.4%	5.0%
COc1ccccc1/C=C/C=N/NC(=O)c1cnccn1	6.9%	7.1%	-4.8%	-3.8%	-10.0%	-2.6%
COc1ccc(-n2nnnc2SCC(=O)c2ccc(O)c(O)c2)cc1	-2.1%	44.7µM*	-8.6%	9.9%	-10.4%	0.8%
CCCC(NCC(=O)Nc1cc(S(=O)(=O)N2CCOCC2)ccc1OC)c1ccccc1 (stereo not given)	-4.8%	-1.0%	-36.6%	-3.9%	-21.3%	-2.5%
O=[N+]([O-])c1ccc(C(=S)N2CCCC2)cc1	18.3%	11.6%	-15.2%	4.7%	-18.1%	4.8%
COc1ccc(C(=O)N/N=C/C(=O)c2ccccc2)cc1	-0.1%	11.8%	5.62µM*	4.0%	-20.1%	11.4%
